What all share (set-up): scale not given: direction of the effect not stated beside the values
For assay [1], the target named is Protein translocase subunit SecA (Escherichia coli (strain K12)) (UniProt P10408). Briefly: Assay to Identify E. coli SecA ATPase Inhibitors. The format is functional. The note with it: 30 µM.
In assay [2] the target is T1, Ubiquitin-activating enzyme e1, putative (Leishmania donovani (strain BPK282A1)) (UniProt E9BSI1).
T1 sequence (whole entry): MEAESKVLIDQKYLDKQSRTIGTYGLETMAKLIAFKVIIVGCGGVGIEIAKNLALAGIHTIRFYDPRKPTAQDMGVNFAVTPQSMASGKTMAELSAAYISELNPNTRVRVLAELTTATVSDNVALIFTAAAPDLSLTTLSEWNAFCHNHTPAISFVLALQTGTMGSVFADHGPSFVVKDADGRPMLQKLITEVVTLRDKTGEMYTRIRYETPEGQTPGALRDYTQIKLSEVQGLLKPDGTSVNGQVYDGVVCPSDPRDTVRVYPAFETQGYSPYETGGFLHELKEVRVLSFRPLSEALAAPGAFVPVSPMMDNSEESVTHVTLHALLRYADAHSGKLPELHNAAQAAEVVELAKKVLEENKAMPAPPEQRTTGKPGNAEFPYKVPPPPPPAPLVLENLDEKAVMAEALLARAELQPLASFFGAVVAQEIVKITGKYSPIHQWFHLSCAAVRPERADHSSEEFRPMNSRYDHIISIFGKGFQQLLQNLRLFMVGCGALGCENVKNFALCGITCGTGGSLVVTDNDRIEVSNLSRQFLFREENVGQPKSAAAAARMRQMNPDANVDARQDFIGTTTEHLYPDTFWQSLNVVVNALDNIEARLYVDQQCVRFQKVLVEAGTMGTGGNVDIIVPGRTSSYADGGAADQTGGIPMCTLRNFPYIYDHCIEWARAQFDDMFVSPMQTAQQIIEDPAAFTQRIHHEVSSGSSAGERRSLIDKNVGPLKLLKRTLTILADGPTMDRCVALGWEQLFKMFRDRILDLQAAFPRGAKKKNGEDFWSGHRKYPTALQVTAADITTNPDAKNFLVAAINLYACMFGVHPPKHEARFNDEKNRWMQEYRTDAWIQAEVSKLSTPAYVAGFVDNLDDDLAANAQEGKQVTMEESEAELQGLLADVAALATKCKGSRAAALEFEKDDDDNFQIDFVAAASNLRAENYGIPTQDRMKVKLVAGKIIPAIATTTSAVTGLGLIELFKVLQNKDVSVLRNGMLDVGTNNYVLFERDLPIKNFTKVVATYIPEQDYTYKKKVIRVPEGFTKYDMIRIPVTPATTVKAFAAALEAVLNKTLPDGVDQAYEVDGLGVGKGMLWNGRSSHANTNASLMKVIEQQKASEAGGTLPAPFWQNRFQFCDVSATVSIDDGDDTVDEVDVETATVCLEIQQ
Briefly: Leishmania donovani Ubiquitin Activating Enzyme (LdE1). The format is functional. The note with it: 30 µM.

Assay [3] concerns the target AMP-activated protein kinase, AMPK (Homo sapiens) (UniProt P54646+O43741+P54619+Q9UGJ0+Q9Y478+Q13131+Q9UGI9). Briefly: AMP-dependent Kinase enzyme assay. An in vitro enzyme assay that detects ADP turnover that is directly proportional to AMPK activity. This uses naive AMPK that is activated during the assay with MK-8722. The format is functional. The note with it: 30 µM.

Assay [4] has as its target Sialic acid-binding Ig-like lectin 9 (Homo sapiens) (UniProt Q9Y336). Briefly: Hs-Siglec9 ALPHAscreen SOP 20170721. The settings on record: 10 µM.
For assay [5], the system named is Trypanosoma cruzi. The assay can be described thus: Trypanosoma cruzi phosphomannomutase and mannose-1-phosphate guanylyltransferase assay. The format is functional. The note with it: 10 µM.
The target in assay [6] is T2, Arginase-2, mitochondrial (Homo sapiens) (UniProt P78540).
T2 sequence (whole entry): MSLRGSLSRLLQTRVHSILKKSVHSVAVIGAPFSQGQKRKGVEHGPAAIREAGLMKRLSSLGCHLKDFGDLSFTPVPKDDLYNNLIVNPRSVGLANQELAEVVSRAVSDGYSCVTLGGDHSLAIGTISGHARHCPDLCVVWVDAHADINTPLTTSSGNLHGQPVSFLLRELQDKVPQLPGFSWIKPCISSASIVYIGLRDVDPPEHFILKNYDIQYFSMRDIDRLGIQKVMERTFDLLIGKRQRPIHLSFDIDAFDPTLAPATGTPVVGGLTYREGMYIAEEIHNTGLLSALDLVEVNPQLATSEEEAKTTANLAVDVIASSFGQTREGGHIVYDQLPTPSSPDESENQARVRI
Briefly: in vitro enzyme assay to detect the production of urea directly proportional to the activity of Arginase II. Also: in the data most compounds retested in dose-response had high values. The settings on record: 33.3 µM. The format is functional.

The target in assay [7] is T3, Proteasome subunit beta (Trypanosoma cruzi) (UniProt O96673).
T3 sequence (whole entry): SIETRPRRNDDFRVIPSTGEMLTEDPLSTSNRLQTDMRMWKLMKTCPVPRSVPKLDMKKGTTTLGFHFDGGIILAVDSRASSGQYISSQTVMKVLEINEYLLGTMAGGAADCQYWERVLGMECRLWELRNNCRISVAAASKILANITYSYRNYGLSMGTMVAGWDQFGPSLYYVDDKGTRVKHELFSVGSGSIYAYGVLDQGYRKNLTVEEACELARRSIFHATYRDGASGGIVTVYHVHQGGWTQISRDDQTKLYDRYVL
Briefly: Trypanosoma cruzi proteasome chymotrypsin-like activity (TcProtChymo) assay. Also: in the data most compounds retested in dose-response had high values. The format is functional. The note with it: 9.37 µM.

The species entered for assay [8] is Homo sapiens. Briefly: To identify inhibition of the IFN signalling (Jak-Stat) pathway via expression of an eGFP reporter gene under the control of an IFN-stimulated response element (ISRE) containing MxA promoter. The format is functional. The note with it: 30 µM.
The target in assay [9] is T4, Tyrosyl-tRNA synthetase, putative (Trypanosoma cruzi (strain CL Brener)) (UniProt Q4DSP6).
T4 sequence (whole entry): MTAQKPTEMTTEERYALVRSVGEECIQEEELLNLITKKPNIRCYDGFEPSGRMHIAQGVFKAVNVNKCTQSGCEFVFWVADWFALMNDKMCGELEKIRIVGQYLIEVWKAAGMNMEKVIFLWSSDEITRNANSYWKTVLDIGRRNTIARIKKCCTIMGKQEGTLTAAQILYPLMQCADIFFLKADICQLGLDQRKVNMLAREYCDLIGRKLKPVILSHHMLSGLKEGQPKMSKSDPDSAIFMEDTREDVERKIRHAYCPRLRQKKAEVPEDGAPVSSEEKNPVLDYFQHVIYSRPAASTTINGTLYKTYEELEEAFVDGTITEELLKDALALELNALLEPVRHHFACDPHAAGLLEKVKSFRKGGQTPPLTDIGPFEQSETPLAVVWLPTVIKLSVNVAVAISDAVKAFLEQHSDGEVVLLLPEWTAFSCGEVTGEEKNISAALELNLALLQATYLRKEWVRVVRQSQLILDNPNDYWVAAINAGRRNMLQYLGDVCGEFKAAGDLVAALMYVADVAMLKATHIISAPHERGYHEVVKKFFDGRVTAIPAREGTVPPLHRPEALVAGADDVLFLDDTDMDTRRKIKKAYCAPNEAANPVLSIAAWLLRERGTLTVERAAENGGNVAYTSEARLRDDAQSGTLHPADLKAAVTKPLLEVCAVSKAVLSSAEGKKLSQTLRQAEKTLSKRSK
Briefly: Trypanosoma cruzi tyrosyl tRNA synthetase (TcYRS) _High Tyrosine SOP. Also: in the data most compounds retested in dose-response had high values. The format is functional. The settings on record: 30 µM.

Assay [10] has as its target T4, Tyrosyl-tRNA synthetase, putative (Trypanosoma cruzi (strain CL Brener)). The assay can be described thus: Trypanosoma cruzi tyrosyl tRNA synthetase (TcYRS) SOP. The settings on record: 30 µM. The format is functional.
Assay [11] has as its target Chromo domain-containing protein 1 (Saccharomyces cerevisiae (strain ATCC 204508 / S288c) (Baker's yeast)) (UniProt P32657). The assay can be described thus: ScCHD-1 Enzyme Inhibition Assay. Also: in the data most compounds retested in dose-response had high values. The format is functional. The settings on record: 30 µM.

For some assays here: Potency and affinity values are given separately.

In ChEMBL document CHEMBL3988442, “University of Dundee, Small-Polar-MMV Screening Library” (2021) one finds Percent Effect data, which are given here for 10 compounds.

Chain of Protein translocase subunit SecA (Escherichia coli (strain K12)) (P10408 whole entry): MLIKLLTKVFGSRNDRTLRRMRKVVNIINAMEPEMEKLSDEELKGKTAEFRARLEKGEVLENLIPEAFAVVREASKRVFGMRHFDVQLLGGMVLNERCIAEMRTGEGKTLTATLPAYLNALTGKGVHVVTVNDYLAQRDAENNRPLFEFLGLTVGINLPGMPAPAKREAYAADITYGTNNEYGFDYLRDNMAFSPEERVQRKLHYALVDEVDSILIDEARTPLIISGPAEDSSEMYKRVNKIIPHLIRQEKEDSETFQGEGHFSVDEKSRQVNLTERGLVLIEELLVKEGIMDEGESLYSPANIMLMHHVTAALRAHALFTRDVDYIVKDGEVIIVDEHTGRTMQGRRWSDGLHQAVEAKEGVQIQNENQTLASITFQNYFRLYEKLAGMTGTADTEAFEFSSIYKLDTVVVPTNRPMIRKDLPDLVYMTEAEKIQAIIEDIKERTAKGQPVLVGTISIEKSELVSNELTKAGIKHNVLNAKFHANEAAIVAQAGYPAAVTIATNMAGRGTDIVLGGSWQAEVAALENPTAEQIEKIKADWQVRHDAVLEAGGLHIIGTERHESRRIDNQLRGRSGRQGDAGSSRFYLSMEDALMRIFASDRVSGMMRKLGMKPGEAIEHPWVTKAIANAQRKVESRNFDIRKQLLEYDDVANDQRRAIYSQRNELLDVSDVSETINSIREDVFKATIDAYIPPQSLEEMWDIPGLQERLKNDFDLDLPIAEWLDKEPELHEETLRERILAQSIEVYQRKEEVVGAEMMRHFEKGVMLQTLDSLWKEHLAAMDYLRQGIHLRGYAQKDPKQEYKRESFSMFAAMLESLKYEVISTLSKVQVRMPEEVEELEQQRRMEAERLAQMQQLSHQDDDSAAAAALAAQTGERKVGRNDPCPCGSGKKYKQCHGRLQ
Chain of Sialic acid-binding Ig-like lectin 9 (Homo sapiens) (Q9Y336 whole entry): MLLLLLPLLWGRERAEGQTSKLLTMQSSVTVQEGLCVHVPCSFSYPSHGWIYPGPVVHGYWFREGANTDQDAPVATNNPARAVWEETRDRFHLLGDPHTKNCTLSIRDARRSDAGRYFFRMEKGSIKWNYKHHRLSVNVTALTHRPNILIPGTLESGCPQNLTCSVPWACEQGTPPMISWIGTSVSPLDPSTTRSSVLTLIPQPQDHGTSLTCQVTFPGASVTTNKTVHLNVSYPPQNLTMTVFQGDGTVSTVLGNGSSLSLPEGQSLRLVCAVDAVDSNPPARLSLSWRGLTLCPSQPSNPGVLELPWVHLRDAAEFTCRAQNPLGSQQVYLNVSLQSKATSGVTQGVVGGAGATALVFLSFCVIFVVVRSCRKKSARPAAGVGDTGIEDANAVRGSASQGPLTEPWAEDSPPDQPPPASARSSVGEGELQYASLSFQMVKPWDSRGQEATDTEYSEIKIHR
Chain of Chromo domain-containing protein 1 (Saccharomyces cerevisiae (strain ATCC 204508 / S288c) (Baker's yeast)) (P32657 whole entry, the tested form may be a part): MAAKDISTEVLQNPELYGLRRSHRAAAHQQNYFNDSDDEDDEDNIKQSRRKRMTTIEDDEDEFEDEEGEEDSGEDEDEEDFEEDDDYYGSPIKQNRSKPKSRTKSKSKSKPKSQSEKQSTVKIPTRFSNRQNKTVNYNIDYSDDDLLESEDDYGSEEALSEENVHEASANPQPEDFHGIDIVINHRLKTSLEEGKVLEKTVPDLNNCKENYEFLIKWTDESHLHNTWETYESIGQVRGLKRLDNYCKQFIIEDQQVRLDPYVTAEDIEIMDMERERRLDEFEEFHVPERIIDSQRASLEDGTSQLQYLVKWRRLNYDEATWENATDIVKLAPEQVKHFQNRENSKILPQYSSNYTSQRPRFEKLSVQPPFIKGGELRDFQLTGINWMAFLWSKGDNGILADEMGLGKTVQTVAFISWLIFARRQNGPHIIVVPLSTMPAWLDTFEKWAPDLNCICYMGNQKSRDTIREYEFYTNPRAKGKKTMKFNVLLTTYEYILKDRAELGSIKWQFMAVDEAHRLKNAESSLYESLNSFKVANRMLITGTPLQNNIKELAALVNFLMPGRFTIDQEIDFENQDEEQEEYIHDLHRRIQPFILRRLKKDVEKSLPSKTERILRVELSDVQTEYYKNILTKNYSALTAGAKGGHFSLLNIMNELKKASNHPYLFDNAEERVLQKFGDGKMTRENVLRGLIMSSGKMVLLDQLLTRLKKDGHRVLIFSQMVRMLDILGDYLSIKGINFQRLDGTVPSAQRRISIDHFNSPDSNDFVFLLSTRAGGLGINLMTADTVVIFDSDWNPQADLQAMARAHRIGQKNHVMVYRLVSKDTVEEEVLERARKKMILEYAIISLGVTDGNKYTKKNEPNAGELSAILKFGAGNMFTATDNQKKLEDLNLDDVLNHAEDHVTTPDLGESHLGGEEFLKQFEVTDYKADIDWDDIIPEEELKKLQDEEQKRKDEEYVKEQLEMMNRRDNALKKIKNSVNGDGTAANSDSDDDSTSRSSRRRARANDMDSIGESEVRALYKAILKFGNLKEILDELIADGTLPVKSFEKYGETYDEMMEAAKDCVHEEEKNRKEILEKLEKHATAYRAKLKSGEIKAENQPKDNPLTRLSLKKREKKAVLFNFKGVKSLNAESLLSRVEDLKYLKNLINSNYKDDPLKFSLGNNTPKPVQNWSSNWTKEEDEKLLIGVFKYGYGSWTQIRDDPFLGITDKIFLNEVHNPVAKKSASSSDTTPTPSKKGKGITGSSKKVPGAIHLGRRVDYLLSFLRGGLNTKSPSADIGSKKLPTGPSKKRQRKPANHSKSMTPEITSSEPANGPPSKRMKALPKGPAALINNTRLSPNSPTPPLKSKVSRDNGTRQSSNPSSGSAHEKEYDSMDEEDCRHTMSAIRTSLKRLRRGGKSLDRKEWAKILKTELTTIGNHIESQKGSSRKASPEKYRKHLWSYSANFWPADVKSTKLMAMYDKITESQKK

`N#Cc1ccc(NCCNc2ccc(C(F)(F)F)cn2)nc1`: the Percent Effect was -2.89% in assay [1]; 7.89% in [2]; 4.53% in assay [3]; 10.9% in assay [4]; 3.01% in assay [5]; -1.53% in [6]. The Percent Effect is 10.7% in assay [7]; 104% in assay [8]; 8.33% in assay [9]; 24.4% in [10]; 2.5% in [11].

Consider `COc1ccc(-n2cnnc2SCC(C)(C)O)cn1`, for which the Percent Effect in assay [1] is -0.589%; in assay [2] it was 2.67%; in [3], -3.7%; in [4] it was 25.4%; in assay [5] it was 3.02%; in [6], 16.7%. Also, the Percent Effect in [7] was -5.75%; in assay [8], 15.9%; in [9], 3.83%; in assay [10], 3.7%; in [11], -1.24%.

Consider `CCOc1ncccc1CNC(=O)N1CCCC1c1ccncc1` (stereo not given), for which the Percent Effect in [1] is -1.89%; in [2], 5.33%; in assay [3], -2.16%; in assay [4], 2.11%; in assay [5], -7.3%; in assay [6] it was 4.17%. Moreover, the Percent Effect is 8.37% in assay [7]; 12.2% in assay [8]; 4.92% in assay [9]; 13.6% in assay [10]; -7.62% in [11].

With `Cc1nc(CN2CCC3(CCN(c4ncc(F)cn4)C3)C2=O)cs1` (stereo not given), the Percent Effect was 1.42% in [1]; 15.6% in [2]; 4.16% in assay [3]; -14.7% in [4]; -3.25% in assay [5]; 9.68% in [6]. Also, the Percent Effect in assay [7] is 21.4%; in assay [8], 6.2%; in assay [9], 6.35%; in assay [10], 11.5%; in [11] it was -9.48%.

`Cc1cc(C)c2cc(CNCC3CCCO3)c3nn(C)c(=O)n3c2c1` (stereo not given): the Percent Effect is -1.56% in assay [1]; 9.46% in assay [2]; 5.25% in assay [3]; 0.0533% in assay [4]; 2.17% in assay [5]; -1.62% in [6]. Besides, the Percent Effect was 7.96% in assay [7]; 27% in [8]; 2.15% in [9]; 9.09% in assay [10]; -28.2% in assay [11].

Regarding `Cc1ccc(N2CC3(CCN(c4nccs4)C3)C2)nn1`, the Percent Effect in assay [1] was 0.227%; in assay [2], 2.74%; in assay [3], 1.72%; in [4], 6.68%; in assay [5] it was -0.794%; in assay [6], 0.798%. In addition, the Percent Effect in assay [7] is 14%; in assay [8], 0.564%; in assay [9], 5.21%; in assay [10], 11.1%; in assay [11], 0.982%.

With `CC(NCc1ccncc1)c1cc(F)ccc1N1CCN(C)CC1` (stereo not given), the Percent Effect in assay [1] was -1.22%; in assay [2] it was 5.41%; in assay [3] it was -10.4%; in [4], 21%; in assay [5], 6.16%; in [6], 15.6%. Also, the Percent Effect is 5.58% in assay [7]; -10.1% in assay [8]; 2.15% in assay [9]; 11.1% in assay [10]; -9.91% in assay [11].

For `Cc1cc(C(=O)N2C[C@@H]3COC[C@]3(COCc3cccnc3)C2)no1`, the Percent Effect in [1] was -2.45%; in assay [2], 33.8%; in assay [3] it was 4.4%; in assay [4], -2.26%; in assay [5], -3.45%; in assay [6], 3.23%. The Percent Effect is 7.31% in assay [7]; 4.17% in assay [8]; -2.12% in [9]; 8.97% in assay [10]; -5.95% in assay [11].

As to `Cc1csc2nc3n(c(=O)c12)CCN(C(=O)c1ccncc1)CC3`, the Percent Effect in [1] is -6.48%; in assay [2] it was 20.3%; in assay [3] it was 7.17%; in assay [4], -3.24%; in assay [5], 1.78%; in assay [6], -2.09%. The Percent Effect in assay [7] is 9.83%; in assay [8], 12.7%; in assay [9], 2.15%; in assay [10], 11.7%; in assay [11] it was -13.5%.

For the compound `O=C(NCCNc1ncccn1)N1CCSCC1`, the Percent Effect in [1] is -0.808%; in [2] it was 13.5%; in [3], -7.4%; in assay [4] it was 9.38%; in assay [5] it was 3.87%; in assay [6] it was -5.21%. For the same compound, the Percent Effect is 7.39% in assay [7]; 11.3% in assay [8]; 5.42% in assay [9]; 16.1% in [10]; -9.99% in assay [11].
